# From PubChem BioAssay AID651567 (National Center for Advancing Translational Sciences (NCATS), 2012)
# Among all 1,200 compounds or so, about 10 (0.8%) were called active. Not shown: some 4% with an inconclusive outcome. This excerpt belongs to a sample that is enriched for actives. Values without a mark were called inactive. Calls follow the shape of the dose curve; as a rule, active = well fitted inhibition curve with a large enough effect; inconclusive = small, poorly fitted or top-dose-only effect; inactive = no such curve, though single readings can be large or run the other way.
# Test: qHTS Assay to Find Inhibitors of Chronic Active B-Cell Receptor Signaling: Hit Validation in OCI-Ly3 Assay
# Settings: OCI-Ly3 IkB-luciferase reporter, Chroma-Glo luminescence, 4 h; series mostly up to 46.1 µM; activity change, negative = inhibition: at the top concentration
# Text: Diffuse large B-cell lymphoma (DLBCL) is the most common category of non-Hodgkin lymphoma, with ~20,000 new cases per year in the United States. DLBCL should be regarded as a collection of different neoplasms. Microarray gene expression analysis has defined two principal types of DLBCL, named for their similarity to normal B cell stages or activation states: a germinal center B-cell (GCB) type, and an activated B-cell (ABC) type. In ABC-DLBCL, a constitutive high-level activity of the NF-kappaB family of transcription factors has been observed (1) and NF-kappaB target genes are more highly expressed in ABC primary tumors than in GCB tumors. Functional studies have shown a constitutive high-level activity of the IkappaB (inhibitor of kappa-B) kinase (IKK) complex. […] Further analysis of DLBCL primary tumors for NF-kappaB target gene expression imply that although CARD11 is required for constitutive IKK activity in all ABC-DLBCL lines, mutations in CARD11 may be the root cause of IKK activation only in lines or tumors with such mutations. In other words, CARD11 mutations may explain NF-kappaB activation in only 10% of ABC-DLBCL cases. […] This process has been termed 'chronic active BCR signaling' (CABS). The goal of this screen is to find small-molecule inhibitors of the CABS pathway found in ABC-DLBCL lines using a cell-based assay that measures IkappaBalpa stability, which has already been extensively validated in the OCI-Ly3 line (PubChem AID:445; REF: 4). […] Hits from the primary screen were tested in this selectivity secondary assay. NIH Molecular Libraries Probe Production Network [MLPCN] NIH Chemical Genomics Center [NCGC] MLPCN Grant: R03 DA031086 PI Name: Dr. R. Eric Davis
# Cells were seeded in 1536-well plates at 5000 cells/3ul in IMDM medium containing 0.5% FBS, w/o phenol red, L-glutamine, 25 mM HEPES, 3 mg/ml sodium bicarbonate. After centrifugation for 1 min. at 1000 rpm, 23 nl of compounds or DMSO were delivered to each well using a pin tool. Then 1ul 80ng/ml doxycycline was dispensed into white solid 1536-well plates and the plates were incubated at 37C/5% C02 in a cell incubator for 4 hrs. Then 4 ul Chroma-Glo luminescent substrate mix (Promega) was added to each well. The plate was incubated at R.T. for 10-15 min. The plates were measured on a ViewLux plate reader for green luminescence (540/20 nm filter) and red luminescence (618/8 nm filter). The green and red luminescent signals were corrected for red and green luminescence filter overlap using previously determined filter calibration constants (determined using the procedure outlined in the Promega Technical Manual). The %Activity was determined from the ratio of corrected green/red luminescent values. Green luminescent and ratio %Activity was determined by normalizing to the difference in signal between basal cells (0% Activity) and cells incubated with 10 uM of the proteasome inhibitor MG-132 (100% Activity). Red luminescent %Activity was normalized to the difference between red luminesence in basal cells (0%Activity) and zero luminescence (-100% Activity). Concentration-response curves were fitted to the signals arising from the green luminescence (I-kappa-B-alpha-luciferase fusion; IkB-luc) and the red luminescence (unfused luciferase; luc) as well as the calculated ratio. The concentration-effect curves were then classified based on curve quality (r2), response magnitude and degree of measured activity. Compounds were then categorized based on their concentration-response curves for all three datasets (Ikb-luc, luc and ratio).
# % is scaled to controls: 0 for no effect and ±100 for the full control effect; potency is read from the fitted curve at half-maximal effect.
Compound,"activity change, negative = inhibition [%]",Potency
Cc1cc(Cl)n2c(nc3ccccc32)c1C#N,-0.275,–
Cc1noc(C)c1COc1ccc(CC(=O)NCc2ccccc2)cc1,-1.46,–
Cc1ccc(NC(=S)NNC(=S)Nc2ccc(C)cc2C)cc1,-5.8,–
O=C(COc1ccc(C(=O)c2ccc(F)cc2)cc1)NCc1ccc(F)cc1,-2.37,–
COc1cccc(C2NC(=S)NC(C)=C2C(=O)c2ccccc2)c1OC (stereo not given),-1.95,–
COc1ccc(OC)c(C2C3=C(COC3=O)Nc3cc4c(cc32)OCO4)c1 (stereo not given),-1.69,–
Cc1nnc(C)n1/N=C/c1cc2ccccc2nc1Cl,-2.19,–
Cc1cccc(C)c1NS(=O)(=O)c1ccc(-c2cnc(C3CC3)o2)cc1,-5.58,–
CCOc1cc(C(=O)N/N=C/C(Br)=C/c2ccccc2)cc(OCC)c1OCC,-11.1,–
Cc1nn(-c2ccccc2)c(C)c1/C=N/NC(=O)c1cc(-c2cccs2)[nH]n1,–,18.4 µM (active)
CCOc1cc(CNc2ccc3c(c2)OCCO3)cc(Br)c1OCC,-7.23,–
C[C@]12C=CC(=O)C=C1CC[C@@H]1[C@@H]2[C@@H](O)C[C@@]2(C)[C@H]1CC[C@]2(O)C(=O)COC(=O)CCC(=O)O,-1.59,–
COc1ccc(Nc2nc(N)nc(CCl)n2)cc1,0.223,–
Cc1ccccc1Nc1c(N)c(=O)oc2ccccc12,-0.754,–
CCCc1oc2ccc(NS(=O)(=O)c3ccc(OC)cc3)cc2c1C(=O)OCC,-4.35,–
CCc1nc2ccccc2c(C(=O)OCc2nc3ccccc3c(=O)[nH]2)c1C,-2.85,–
COc1ccc(Nc2nc(-c3c(C)nc4ncccn34)cs2)cc1,-6.49,–
CCn1c(O)c(N=NC(=S)NCC2CCCO2)c2ccccc21 (stereo not given),–,20.6 µM (active)
CCN(CC)c1ccc(-c2nn3c(-c4n[nH]c5c4CCC5)nnc3s2)cc1,-7.08,–
COc1ccc(C(C)=O)cc1COC(=O)c1ccc(N)c([N+](=O)[O-])c1,-0.216,–
Cc1[nH]n(C(N)=S)c(=O)c1N=Nc1cccc(Cl)c1,–,20.6 µM (active)
CC1=Nc2ccccc2/C1=C\c1sc(Nc2ccc(C)cc2)nc1O,-20.5,–
COc1cc2c(cc1OC)-c1cc(NC3CCCCC3)nc(=O)n1CC2,-0.939,–
Cc1ccc2nc(SCC(=O)Nc3cc(C(F)(F)F)ccc3N3CCOCC3)[nH]c2c1,-7.54,–
Cc1cccc(Cn2cc(/C=C/[N+](=O)[O-])c3ccccc32)c1,-2.08,–
CCCCC[C@H](O)/C=C/C1=C(CCCCCCC(=O)O)C(=O)CC1,-0.832,–
CCOc1ccc2c(c1)C(C)=CC(C)(C)N2S(=O)(=O)c1ccc(NC(C)=O)cc1,-3.37,–
COCCN(Cc1cc2cc(C)cc(C)c2nc1Cl)C(=O)Nc1ccccc1,-1.1,–

Compound,"activity change, negative = inhibition [%]",Potency
COc1ccc(OC)c(C2CC(=O)c3c([nH]c(C(=O)OC(C)C)c3C)C2)c1 (stereo not given),-5.41,–
O=c1cc(-c2cccc(F)c2)[nH]c2ccccc12,-3.48,–
Cc1noc(C)c1CSc1nc2[nH]ncc2c(=O)n1-c1ccccc1,-5.84,–
C=CCn1c(SCC(=O)NCCO)nc2sc(C)c(C)c2c1=O,-0.853,–
CCN(CC)c1ccc2c(C)c(CO)c(=O)oc2c1,-0.0824,–
Cc1cccc(NS(=O)(=O)c2ccc(-c3cnc(C4CC4)o3)cc2)c1C,-14.9,–
COc1cc2c(cc1OC)-c1cc(NC3CCCC3)nc(=O)n1CC2,-0.848,–
COc1ccc(/C=C/C(=O)Nc2ccc(-n3nncc3-c3ccc(OC)c(OC)c3)cc2)cc1OC,-1.06,–
COc1ccc(/C=C/C(=O)c2cc(Br)ccc2OC(=O)c2ccco2)cc1OC,-26.8,–
CC1C(=O)N2CCCc3cc(NC(=O)c4ccccc4Br)cc1c32 (stereo not given),-10.2,–
O=C(CNC(=O)c1ccco1)N=Nc1c(O)n(CCc2ccccc2)c2ccccc12,-1.99,–
COc1ccc2c(c1)sc1nc(-c3ccccc3)cn12,16.8,–
c1ccc(-c2cc(-c3nnc4n3N=C(c3ccc5ccccc5c3)CS4)[nH]n2)cc1,-4.31,–
CC(/C=N/NC(=O)c1cc(-c2ccc(Cl)cc2)nc2ccccc12)=C\c1ccco1,-1.82,–
CCOC(=S)SCC(=O)Nc1nc(-c2ccc(Br)cc2)cs1,-1.99,–
ClCc1nc2ccccc2c2ccccc12,–,13 µM (active)
COc1ccc(CN2C[C@H]3CCCN3c3cc(Br)ccc3S2(=O)=O)cc1,-3.64,–
CCc1ccc(CCC(=O)Nc2sc3c(c2C#N)CCCC3)o1,-1.9,–
COC(=O)c1ccc(C)c(NS(=O)(=O)c2ccc3c(c2)OCCO3)c1,-3.3,–
CNC(=O)c1cccc(NC(=O)C(C)c2ccc3cc(OC)ccc3c2)c1 (stereo not given),-3.81,–
C=CCNc1ncnc2c1ncn2C1OC(CO)C(O)C1O (stereo not given),-1.82,–
Cc1cc(C)c(S(=O)(=O)Nc2ccc3c4c(cccc24)CC3)c(C)c1,-5.19,–
Cc1[nH]n(C(N)=S)c(=O)c1N=Nc1ccc2ccccc2c1,-3.53,–
COc1cc(/C=C/c2ccc3cccc(O)c3n2)c(Br)cc1O,31,–
COc1ccc(NC(=O)C(=O)NCC2CCCN2S(=O)(=O)c2ccc(C)cc2)cc1 (stereo not given),-2.59,–
Oc1[nH]c2c(Cl)cc(Cl)cc2c1N=NC(=S)NCC1CCCO1 (stereo not given),-26.5,–
Cc1nc(NC(=S)Nc2ccccc2)sc1C,31.6,–
